Measurements as given in PubChem BioAssay.

Each molecule was assayed against Voltage-gated potassium channel subunit beta-2 (Rattus norvegicus) (UniProt P62483) (assay: inhibitors of rat Kvbeta2 reductase activity – biochemical, NADPH fluorescence, primary screen (AID 622;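 note: slope of raw intensity against log time taken from 70 to 1610 s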)). Conditions: recombinant KvBeta, 4-cyanobenzaldehyde reduction, at 10 µM, hits give high values;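 active = fluorescence slope higher than the sample average by over 3 SD (cut at about -0.22 in these data, passing the limit was not always enough); inactive = the rest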.
Chain of Voltage-gated potassium channel subunit beta-2 (Rattus norvegicus) (P62483 whole entry, looked up): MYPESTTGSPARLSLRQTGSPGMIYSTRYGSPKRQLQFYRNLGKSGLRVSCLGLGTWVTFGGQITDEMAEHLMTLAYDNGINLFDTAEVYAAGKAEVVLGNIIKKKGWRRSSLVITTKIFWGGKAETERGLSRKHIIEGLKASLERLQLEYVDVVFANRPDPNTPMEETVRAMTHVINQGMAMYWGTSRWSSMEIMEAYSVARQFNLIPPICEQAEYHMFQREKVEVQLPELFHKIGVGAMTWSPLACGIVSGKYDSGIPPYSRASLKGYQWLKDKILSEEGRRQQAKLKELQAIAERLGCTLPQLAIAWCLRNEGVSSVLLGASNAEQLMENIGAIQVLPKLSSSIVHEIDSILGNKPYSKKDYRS

Fluorescence slope, inactive:
COc1cccc(C(=O)OC2CCCN(C)C2)c1 (stereo not given) -0.457
FC(F)(F)c1cccc(N2CCc3cn[nH]c32)c1 -0.48
Cc1cc(=O)oc(C)c1C(=O)NCCC1=CCCCC1 -0.415
COCCNC(=O)C(C#N)c1nc2ccccc2nc1N1CCN(Cc2ccc3c(c2)OCO3)CC1 (stereo not given) -0.474
Cc1cc(CC(=O)O)c(C)cc1CC(=O)O -0.445
Nc1nc2n(n1)C(c1cccs1)CC(c1ccc(F)cc1)N2 (stereo not given) -0.436
CCOC(=O)C1=Nc2ccccc2C1=[N+]=[N-] -0.477
CCc1nc2c(sc3nc(N4CCOCC4)c4c(c32)CC(C)(C)OC4)c(=O)o1 -0.479
CC(=O)/C(C#N)=C1\NC(=O)C(Cc2ccccc2Cl)S1 (stereo not given) -0.416
COC(=O)/C=c1/s/c(=C(\C#N)C(=O)NCc2ccco2)n(-c2ccccc2)c1=O -0.455
O=C(NCCCN1CCOCC1)C1(c2ccccc2)CCOCC1 -0.501
CCN(CC)CCN1C(=O)C(=O)/C(=C(/O)c2c(C)[nH]c(C(=O)OC)c2C)C1c1ccccc1 (stereo not given) -0.485
Cc1ccc(S(=O)(=O)c2cc3c(=O)n4cccc(C)c4nc3n(CC3CCCO3)c2=N)cc1 (stereo not given) -0.456
COC(=O)C(NC(=O)c1ccco1)(Nc1nc(C)cs1)C(F)(F)F (stereo not given) -0.459
CC(=O)C1=C(O)C(=O)N(c2ccc(Br)cn2)C1c1ccccc1F (stereo not given) -0.454
Cc1ccc(S(=O)(=O)N(CC(O)CN2CCOCC2)c2cc(Cl)ccc2Cl)cc1 (stereo not given) -0.403
CCNC(=O)COn1c(SCC(=O)NCC)nc2ccccc2c1=O -0.443
CCCOc1cccc(C2/C(=C(/O)c3ccc(F)cc3)C(=O)C(=O)N2CCN(C)C)c1 (stereo not given) -0.478
Cc1ccc(N(CN2C(=O)C3CC=CCC3C2=O)C(=O)c2ccco2)cc1Cl (stereo not given) -0.453
O=c1[nH]cnc2c1cnn2Cc1ccccc1 -0.354
COC(=O)C(NC(C)=O)(Nc1ccc(Br)cn1)C(F)(F)F (stereo not given) -0.471
COC(=O)/C=c1/s/c(=C(/C#N)C(=O)N2CCCCC2)n(-c2ccccc2)c1=O -0.546
O=c1c2sc3nc(N4CCOCC4)c4c(c3c2ncn1Cc1ccco1)CCCC4 -0.369
COc1ccc(CC(=O)n2c(CC#N)nc3ccccc32)cc1OC -0.465
CCN(CC)CCN1C(=O)C(O)=C(C(=O)c2cc3ccccc3o2)C1c1cccnc1 (stereo not given) -0.431
COc1ccc(CSc2nnc3n(C)c(=O)c4c5c(sc4n23)CCCC5)cc1 -0.41
CC(NC(=O)Nc1cccnc1)(C(F)(F)F)C(F)(F)F -0.454
CCOC(=O)CSc1nnc(C)c(=O)[nH]1 -0.476
O=S(=O)(/C=C/c1ccccc1)Nc1ccc2c(c1)OCO2 -0.476
Cn1c(=O)c2c3c(sc2n2c(SCC(=O)c4ccccc4)nnc12)COC(C)(C)C3 -0.511
COc1cccc(C2C(C(=O)c3sc(C)nc3C)=C(O)C(=O)N2CCN2CCOCC2)c1OC (stereo not given) -0.47
NC(=O)C1CCN(C2OC(=O)c3ccccc32)CC1 (stereo not given) -0.447
CCCCOC(=O)c1[nH]c(C)c(C(=O)OC)c1C -0.481
CCSc1nnc(NC(=O)C(C)(C(F)(F)F)C(F)(F)F)s1 -0.49
Cc1ccc(N2C(=O)CC3(CC4C=CC3C4)C2=O)cc1 (stereo not given) -0.414
Cn1c(NCC(O)c2ccccc2)nc2c1c(=O)n(Cc1ccc(Cl)cc1)c(=O)n2C (stereo not given) -0.423
N#Cc1nc(-c2ccc(F)cc2)oc1N1CCCC1 -0.348
COC(=O)/C(C#N)=C1/SC=C(C)N1c1ccccc1 -0.46
COc1ccc2nc(/N=C(\N)NC(=O)C(C)(C)C)nc(C)c2c1 -0.361
O=C(NCCCNCc1ccccc1)/C(=N\O)c1ccccc1 -0.401
